# ADAM17 inh: ADAM17 inhibitors, primary screen, biochemical, QFRET; actives 0.83% (n = 370,000); recombinant ADAM17, EDANS/DABCYL FRET peptide cleavage; inhibition, % at 6.95 µM; AID 720648, 2013;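 active = inhibition above the mean of compounds lying between control limits plus 3 SD, set per campaign, cut at about 8.5% in these data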;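 note: 0% = DMSO-only wells as the low control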
# ADAM10 inh: human ADAM10 inhibitors, primary screen, biochemical, QFRET, HTS; recombinant ADAM10, EDANS/DABCYL FRET peptide cleavage, 3 h; inhibition, % at 7 µM; actives 0.62% (n = 370,000); AID 720582, 2013;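 active = inhibition above a per-campaign cutoff equal to the mean of compounds falling between control-based bounds plus 3 SD, cut at about 20% in these data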;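 note: 0% = DMSO wells while the 100% control is not disclosed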
# PLC-gamma1 inh: PLC-gamma1 enzyme inhibitors, primary screen, biochemical, fluorescence, purified enzyme | fluorogenic substrate | inhibition, % at 12.2 µM | actives 0.84% (n = 370,000) | AID 720700, 2013; in the data active = inhibition above about 9.5%
# PLC-beta3 inh: human PLC-beta3 inhibitors, primary screen, biochemical, fluorescence | inhibition, % at 12.2 µM | Purified PLC-beta3, fluorogenic substrate | actives 0.18% (n = 370,000);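 note: 0% = median of compound wells on plate and 100% = full blocker control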
# KLK7 zymogen act: proKLK7 zymogen activators, primary screen, biochemical, fluorescence intensity. Kallikrein-7 (Homo sapiens), P49862. purified proKLK7, EDANS-DABCYL substrate fluorescence; 100% is mature enzyme control, 0% vehicle. activation, % at 7 µM. actives 0.9% (n = 370,000). AID 652039, 2013;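 active = activation above the mean of all tested compounds plus 3 SD, computed per campaign excluding outliers beyond control limits, cut at about 13% in these data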
# PLCgamma1 ctr: PLC-gamma1 enzyme inhibitors, counter-screen for PLC-beta3 inhibitor project, biochemical, fluorescence. shares compounds with PLC-gamma1 inh. purified PLC-gamma1, fluorogenic substrate. inhibition, % at 12.3 µM. actives 3.1% (n = 3,300). AID 743258, 2014; in the data active = inhibition above about 9.5%
# PLCb3 confirm: PLC-beta3 inhibitor confirmation, biochemical, fluorescence, purified enzyme. actives 1% (n = 3,300). fluorogenic substrate fluorescence. AID 743261, 2014. inhibition, % at 12.3 µM. shares compounds with PLC-gamma1 inh
# * marks the source's active call; other numbers are inactive results; nt = no result given. An excerpt weighted towards active compounds, which were near 2.9% of everything screened. Cut-off read from the data, not from the text of the source, unless noted: active = inhibition above about 11%; inactive = the rest.
SMILES,ADAM17 inh,ADAM10 inh,PLC-gamma1 inh,PLC-beta3 inh,KLK7 zymogen act,PLCgamma1 ctr,PLCb3 confirm
CCCN1CCN(C(=O)Cn2cnc3sc(C)c(S(=O)(=O)N4CCC(C)CC4)c3c2=O)CC1,0.2,-1.8,-0.1,-7.4,0.0,nt,nt
Cc1cccc(NC(=O)Cc2c(F)cccc2Cl)n1,1.5,-1.6,-0.5,-3.3,0.3,nt,nt
O=C(Cn1nc(-c2ccccc2)c2ccccc2c1=O)NCCN1CCOCC1,-2.7,0.8,-4.3,0.8,0.2,nt,nt
CC1C(=O)Nc2ccccc2N1C(=O)c1ccc(Cl)cc1 (stereo unspecified),-1.8,-6.6,1.4,-5.7,-0.5,nt,nt
Cc1ccc(-c2ccc(CN3C(C)C(=O)N(Cc4cn(CCC5OCCO5)nn4)CCS3(=O)=O)cc2)cc1 (stereo unspecified),2.6,-6.2,-4.4,-4.8,-0.3,nt,nt
Cc1c(N2C(=O)/C(=C3/C(=O)N(C)c4ccccc43)SC2=S)c(=O)n(-c2ccccc2)n1C,-0.1,3.8,-1.7,2.0,-0.4,nt,nt
C/C(CC(=O)NC1CCCC1)=N\NC(=O)c1ccc([N+](=O)[O-])c(Cl)c1,5.0,0.8,14.4*,8.2,-0.6,-5.7,-2.9
Cc1cc(C)c(S(=O)(=O)c2ccc(F)cc2)c(C)c1,-2.2,2.2,7.7,0.6,0.5,nt,nt
C=CC[C@@H](CC(=O)N[C@@H](CO)Cc1ccccc1)C(=O)N[C@@H](COC(=O)[C@@H](CC=C)CC(=O)OC(C)(C)C)Cc1c[nH]c2ccccc12,5.2,9.3,-2.9,0.4,0.7,nt,nt
CC(C)(C)NC(=O)/C(=C\c1cccnc1)NC(=O)c1ccco1,-0.6,-3.4,3.1,-0.2,-0.5,nt,nt
C=CC[C@@H](CC(=O)N(CCO)Cc1ccccc1)C(=O)N[C@@H](C)COC(=O)[C@@H](CC=C)CC(=O)OC(C)(C)C,0.9,3.8,11.2*,7.8,-0.2,3.3,3.1
CCn1c(=O)c([N+](=O)[O-])c(N2CCSCC2)c2ccccc21,-0.5,12.8,11.7*,-5.2,-0.3,-1.8,-1.8
CC(C)Cn1c(SCC(=O)N2CCCc3ccccc32)nc2ccccc2c1=O,3.8,10.9,11.0*,-0.9,0.0,1.0,1.2
Cc1ccc2cc(CN(CC3CCCO3)C(=O)NC3CCCCC3)c(=O)[nH]c2c1C (stereo unspecified),-5.5,-9.5,0.8,3.0,0.1,nt,nt
O=C(Nc1ccc(NC(=O)c2ccc(Cl)cc2Cl)cc1)c1cccs1,-4.3,-10.3,9.0,-3.3,1.9,nt,nt
CCN1CCN(S(=O)(=O)c2ccc(Cl)c(C(=O)NC3CCCC3)c2)CC1,0.9,-4.0,0.8,-4.2,0.4,nt,nt
Cn1c(=O)c2c(-c3ccccc3)n(-c3ccccc3S)cc2n(C)c1=O,2.0,2.1,-0.2,1.4,-0.4,nt,nt
CCNC(=O)Nc1ccc2c(c1)C(=O)N(C)[C@H]1CC[C@H](CC(=O)N[C@H](C)c3ccccc3)O[C@@H]1CO2,-6.9,15.5,9.5*,6.9,0.3,11.3*,11.7*
Cc1[nH]c2ccccc2c1C(=O)C(=O)N1CCN(c2ccccc2F)CC1,2.8,12.9,14.7*,0.2,-0.6,-2.7,-0.2
Cc1onc(-c2c(F)cccc2Cl)c1C(=O)Nc1ccccc1N1CCOCC1,-1.8,-7.2,1.3,-6.1,-0.3,nt,nt
CCOC(=O)CSc1cc(=O)n(CC)c2ccccc12,-9.8,-41.5,10.1*,2.2,-0.4,-7.8,-7.4
CC(C)OC(=O)c1ccc(NC(=O)C2C3CC4OC(=O)C2C4C3)cc1 (stereo unspecified),-4.0,0.0,-3.7,0.8,0.4,nt,nt
CCOC(=O)c1c(NC(=O)C2C3C=CC(C3)C2C(=O)O)sc2c1CCC(CC)C2 (stereo unspecified),4.6,0.0,6.7,2.1,0.2,nt,nt
COc1cc(/C=C2/CC/C(=C/c3ccc(O)c(OC)c3)C2=O)ccc1O,4.1,10.4,-56.5,-82.1,-0.3,nt,nt
C/C(=N\Nc1ccc(S(=O)(=O)N2CCOCC2)cc1[N+](=O)[O-])C(C)C,-0.9,-1.0,10.2*,-0.8,-0.3,-1.1,-1.6
SMILES,ADAM17 inh,ADAM10 inh,PLC-gamma1 inh,PLC-beta3 inh,KLK7 zymogen act,PLCgamma1 ctr,PLCb3 confirm
CN(c1ccccc1C(=O)Nc1cccc([N+](=O)[O-])c1)S(C)(=O)=O,1.8,0.5,9.9*,1.7,-0.5,-6.0,-1.2
NS(=O)(=O)c1ccc(CCNC(=O)C2CCCCN2S(=O)(=O)c2ccccc2)cc1 (stereo unspecified),0.4,6.6,12.8*,3.8,-0.5,-6.0,-1.9
O=C(CN1C(=O)CSc2ccc(C(F)(F)F)cc21)Nc1ccccc1,-0.5,12.2,14.0*,2.4,-0.3,1.9,3.1
Clc1ccc(-n2nnnc2Sc2ncnc3sccc23)cc1,-4.2,-1.0,2.7,1.6,0.3,nt,nt
O=C(Nc1cccc(F)c1)c1ccc(S(=O)(=O)N2CCOCC2)cc1,2.2,2.7,10.2*,8.5,0.0,2.3,7.4
COC(=O)[C@]12C[C@H](CC(=O)NCc3ccccc3)C(=O)N(Cc3ccc4c(c3)OCO4)C1=C[C@H](C(C)(C)C)O[C@@H]2C,6.1,14.4,-0.1,3.1,0.7,nt,nt
CC12C(=O)N(c3ccccc3C(=O)O)C(=O)C1C1C=CC2C1 (stereo unspecified),-3.5,0.3,2.2,0.5,0.2,nt,nt
CCN(CC(=O)Nc1ccc(NC(C)=O)cc1)C(=O)CSCC(=O)Nc1ccc(C)cc1,1.1,8.9,4.7,-0.6,0.0,nt,nt
Cc1ccc(CNC(=O)CCCC(=O)O)cc1,4.8,4.4,5.3,10.8*,0.6,-5.6,-2.0
COCc1cc(C)nc(OCC(=O)N/N=C/c2ccc(OC)c(O)c2)c1C#N,-2.8,-6.9,-0.1,-4.0,-0.4,nt,nt
COc1cc(/C=C(\C#N)C(=O)c2ccc(O)c(O)c2)cc(I)c1O,-1.7,-0.3,10.1*,-1.3,1.1,-43.7,-43.9
Cc1cc([N+](=O)[O-])nn1CC(=O)N1c2ccccc2CC1C (stereo unspecified),-4.1,-1.7,-3.0,-4.8,0.3,nt,nt
CCn1c(O)c(N=NC(=O)c2ccc(CSc3nncn3C)cc2)c2ccccc21,6.8,7.5,11.2*,9.1,0.6,-2.4,1.5
CCOC(=O)c1sc(-c2ccccc2)cc1NC(=O)CSc1nnnn1C,6.1,11.1,13.2*,3.2,0.0,-6.0,-2.9
CC(=O)NS(=O)(=O)c1ccc(N=NN2CCCCCC2)cc1,0.4,5.8,1.6,5.9,0.3,nt,nt
C[C@@H]1CCCCCCCCC(=O)OCCN1C(=O)OC(C)(C)C,-1.4,5.8,1.2,0.7,0.6,nt,nt

# Bioassay records deposited in PubChem by The Scripps Research Institute Molecular Screening Center.
